# TCR activator: activators of T cell receptors; primary human leukocytes, anti-CD3, IL-2 HTRF, 48 h; Potency, µM (series often up to 9.22 µM), inactives show at the top dose activation of IL-2 secretion, hits mostly activators; 330,000 tested, under 10 active; AID 504894; further: % of control where 0% means no effect
#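 Readout: HTRF IL-2, Eu-cryptate/d2 antibody pair, 320nm excitation, 665nm emission. Stimulus: a-CD3 beads, no co-stimulation. Cells: primary human leukocytes. Exposure: 48 hr with compound.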
# N370S GC: N370S glucocerebrosidase modulation, Gaucher chaperone candidate; P04062; N370S GC spleen homogenate, 4MU-glucoside fluorescence; Potency, µM (top dose mostly 59.4 µM), without a hit: at the top dose activity change, negative = inhibition, hits mostly inhibitors; 330,000 compounds, 0.092% hits; AID 2101;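 further: potency means the concentration at half of the fitted maximal effect; 0% = full enzyme activity and -100% = no enzyme basal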
# p53 reactivation: restores transcriptional activity of mutant p53; H1299 p53-A138V BP100-luciferase reporter, luminescence, 24 h; Potency, µM (highest dose often 92.2 µM), for the others: top-dose activity change, positive = activation, actives largely listed as activators; 320,000 compounds, 0.063% hits; further: potency means the concentration at half of the fitted maximal effect; % of control where 0% means no effect; nearly all actives have a fitted effect of over 45% in size
#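 H1299 (p53-null), stable ts p53-A138V + BP100-Luc; 1000 cells/well, Opti-MEM/10% FBS; cpd 4 pt, 1:5; 24 h, 37 deg C, 5% CO2; detection reagent 10 min RT; luminescence.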
# TSHR antagonist: antagonists of human thyroid stimulating hormone receptor. P16473. TSHR-expressing cells, TSH-stimulated cAMP HTRF, 2 h; hits give low values. activity change, negative = inhibition, % at 11.5 µM. 330,000 compounds, 0.2% hits. AID 504810;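 active means activity change below a set negative limit, meaning inhibition stronger than a set level, cut at about -70% in these data; inconclusive means activity change between two set negative limits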; further: on the % scale 0 is the no-effect control and ±100 the full control effect
# Target sequence (P16473 whole entry, looked up): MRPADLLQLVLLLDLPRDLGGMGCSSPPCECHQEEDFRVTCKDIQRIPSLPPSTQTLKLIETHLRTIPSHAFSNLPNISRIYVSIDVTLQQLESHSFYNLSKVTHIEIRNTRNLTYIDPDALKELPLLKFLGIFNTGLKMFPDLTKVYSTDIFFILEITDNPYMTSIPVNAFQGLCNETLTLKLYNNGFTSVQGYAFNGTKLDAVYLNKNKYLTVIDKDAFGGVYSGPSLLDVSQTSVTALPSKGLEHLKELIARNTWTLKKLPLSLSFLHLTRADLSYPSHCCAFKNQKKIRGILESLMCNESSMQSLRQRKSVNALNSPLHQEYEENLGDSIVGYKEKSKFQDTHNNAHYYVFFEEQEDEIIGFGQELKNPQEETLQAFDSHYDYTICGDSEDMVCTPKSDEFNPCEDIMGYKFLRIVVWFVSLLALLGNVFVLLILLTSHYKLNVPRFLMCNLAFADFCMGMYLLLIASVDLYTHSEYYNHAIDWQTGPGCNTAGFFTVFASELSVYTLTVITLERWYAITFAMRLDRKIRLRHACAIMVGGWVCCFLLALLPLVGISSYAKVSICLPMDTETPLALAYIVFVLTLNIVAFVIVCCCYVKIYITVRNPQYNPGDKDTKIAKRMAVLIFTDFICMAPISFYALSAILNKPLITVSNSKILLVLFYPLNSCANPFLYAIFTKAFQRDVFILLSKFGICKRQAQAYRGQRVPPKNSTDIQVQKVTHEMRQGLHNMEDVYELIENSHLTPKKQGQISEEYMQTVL
#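 Antagonism was scored as loss of TSH-driven cAMP in TSHR cells, stimulated with 4nM TSH (EC80) for 2 hours at 37 deg C and detected by homogeneous HTRF competition immunoassay.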
# GLS inh: blocks human kidney-isoform glutaminase activity. O94925. GLS enzymatic activity, qHTS titration. Potency, µM (top dose mostly 45.5 µM), inactives show at the top dose activity change, negative = inhibition, usual class: inhibitors. 410,000 compounds, 0.21% hits. AID 624170; further: potency means the concentration at half of the fitted maximal effect; on the % scale 0 is the no-effect control and ±100 the full control effect
#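 Human kidney-isoform GLS in 45 mM KH2PO4 pH 8.2, 0.02% Tween-20, with compound, started with 1mM L-Glutamine (added stock). Glutamate oxidase/HRP/Amplex red coupled fluorescence read at start and after 30 min at RT.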
# BRCA1 expr up: activators of BRCA1 expression. MCF7-BRCA1-FFLuc reporter, luminescence, 48 h; response scale: scaled: vehicle 0%, 10 µM genistein 100%. 380,000 compounds, 1.1% hits. Potency, µM (doses to about 46.1 µM), for inactives: top-dose activation, hits mostly activators. AID 624202; further: potency means the concentration at half of the fitted maximal effect; nearly all actives have a fitted effect of over 80% in size
#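 MCF7-BRCA1-FFLuc cells, 2000/well in phenol-red-free MEM, attached 2 h then treated 48 h at 37 C. Luciferase luminescence read 15 min after reagent; normalized to genistein maximum activation (10microM) and DMSO, concentration-response fitted.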
# An asterisk follows results filed as active; ? = inconclusive; nt = no result given; ! = not confirmed by another sample; [ ] = another dose, or the depositor's remark. In the library only some 1.4% were active in any assay of this set; here they are far more common. Unless noted, the call rests on the fitted dose curve; in most records, active means well fitted curve in the direction sought with a large enough effect; inconclusive means small, poorly fitted or top-dose-only effect, or another doubt; inactive means no such curve, though single readings can be large; an effect the other way counts as inactive or inconclusive.
SMILES,TCR activator,N370S GC,p53 reactivation,TSHR antagonist,GLS inh,BRCA1 expr up
S=C(NCCc1ccccc1)Nc1ccccn1,1%[46.1 µM],0%,?,12,12%,10µM*
O=C(Cc1cccs1)Nc1nc2ccccc2s1,0%,-3%,?,5,-2%,7.1µM*
CC(C)C(=O)Nc1nnc(NC(=S)Nc2ccccc2)s1,-3%,-3%,1%,-10,-14%,10µM*
C/C(=N\Nc1nc2ccccc2[nH]1)c1ccccn1,nt,-24%,8.9µM*,-8,nt,nt
CCCCc1ccc(Nc2ncnc3nc[nH]c23)cc1,0%,-1%,?,-8,1%,4.5µM*
C/C(=N\NC(=O)c1ccccc1C)c1cccc([N+](=O)[O-])c1,-6%,7%,8%,0,0%,23%
CN(C(=O)c1cc2sccc2n1C)C1CCCCC1,2%,28%,?,3,-6%,6.3µM*
O=C(COC(=O)CNC(=O)C1CCCCC1)NC1CCCC1,nt,nt,nt,nt,nt,9%
Cc1[nH]c2ccc(C(=O)O)cc2c1C,3%,-4%,-3%,nt,1%,4%
COc1ccc(-c2cc(-c3nc4ccccn4c3NCc3ccccc3)ccc2OC)cc1,7%,nt,-9%,-97*,14%,-82%
CC(C)(C)NC(=S)N1CCC2CC1c1cc(-c3ccc4c(c3)OCO4)ccc12 (stereo not drawn),nt,nt,nt,nt,16µM*,21%
COc1ccc(NS(=O)(=O)c2cn(C)cn2)cc1Cl,-3%,-9%,-2%,-142*,1%,14%
CCOC(=O)N1CCN(C(=O)c2cc3c(s2)-c2c(C)cccc2OC3)CC1,-4%,?,5%,3,21%,3%
Cc1ccc(C(c2nc3ccccc3[nH]2)n2c(-c3ccccc3)nc3ccccc32)cc1 (stereo not drawn),nt,nt,nt,nt,4%,4.5µM*
COc1ccc(OCCCCn2c(C3CC(=O)N(c4cccc(Cl)c4)C3)nc3ccccc32)cc1 (stereo not drawn),nt,nt,nt,nt,0%,nt
C/C(Cc1ccccc1)=N\NC(=O)c1cccnc1,-2%,1%,-4%,-2,16%,0%
Cc1ccc(NC(=S)/C(C#N)=C2/Nc3ccccc3S2)cc1,nt,nt,nt,nt,20%,-84%
CCOC(=O)c1cnc(SCc2ccccc2)nc1N,7%,13%,?,-10,-2%,2.2µM*
C=CCCCC,nt,8%,nt,nt,nt,nt
COc1cc(C(=O)Nc2ccc3c(c2)OCCO3)ccc1OC(C)C,-1%,-21%,-13%,6,10%,?
O=C(O)CCSc1nc2ccccc2n1Cc1ccccc1,-12%,-3%,1%,-117*,-1%,-6%
CCC(/C=C1\Sc2ccc(OC)cc2N1CC)=C\c1sc2ccc(OC)cc2[n+]1CCCS(=O)(=O)[O-],-21%,8%,-1%,-19,6%,-18%
CCc1nc2ccc(C(=O)N3CCN(c4cccc(C)c4C)CC3)cc2nc1CC,-3%,0%,-2%,1,6.3µM*!,-14%
CCCSc1nc2sc3c(c2c(=O)n1Cc1ccccc1)CC(C)(CC)OC3 (stereo not drawn),nt,nt,nt,nt,-8%,nt
CC1Cc2cc(S(=O)(=O)NCc3ccccc3Cl)ccc2N1C(=O)C1CCC1 (stereo not drawn),nt,nt,nt,nt,-1%,nt
SMILES,TCR activator,N370S GC,p53 reactivation,TSHR antagonist,GLS inh,BRCA1 expr up
CC1(C)SC2C(C(=O)O)N=C(Cc3ccccc3)N2C1C(=O)O (stereo not drawn),-3%,nt,nt,nt,16µM*,-16%
CN1CC(O)C2=CC(=O)C(=O)C=C21 (stereo not drawn),nt,-8%,nt,nt,nt,nt
CC(=O)CSc1nc2ccccc2s1,nt,8%,24%,-6,-8%,13µM*
COc1cc(C/C=C\c2ccccc2)c(OC)cc1O,nt,-7%,nt,nt,nt,nt
COc1ccc(NC(=O)c2sccc2C)c([N+](=O)[O-])c1,2%,6%,8%,-3,-1%,11µM*
CC(C)(C)C(=O)NC(=S)NNC(=O)c1sc2ccccc2c1Cl,-5%[46.1 µM],16%,?,-94*,27%,-93%
Cc1n[nH]c(=S)n(NC(=O)/C=C/C(=O)Nn2c(=S)[nH]nc(C)c2=O)c1=O,2%,4%,-2%,-5,11µM*,11%
O=C(Nc1ccccc1C(=O)O)c1ccc(NC(=O)C2CC2)cc1,4%,-14%,-4%,15,13%,14%
Brc1cccc(-c2nnn3c2nc(NCc2ccc4c(c2)OCO4)c2ccccc23)c1,nt,nt,nt,nt,0%,-10%
C[n+]1c(/C=C/c2ccnc3ccccc23)cc(/C=C/c2ccnc3ccccc23)c2ccccc21,nt,nt,nt,nt,nt,0%
COc1ccc2c(CC(=O)OCC(=O)N3CCc4ccccc43)coc2c1,nt,11%,-2%,3,8%,11%
O[C@@H]1CO[C@H]2C1OC[C@@H]2O (stereo partly drawn),nt,-16%,nt,nt,nt,nt
Cc1nc(-c2ccc(C(=O)Nc3ccccc3F)cc2)cs1,-10%,-19%,-8%,-3,13%,10µM*
Fc1ccc(CSc2ccc(-c3cccs3)nn2)cc1,-5%[46.1 µM],-1%,?,6,1%,10µM*
COc1ccccc1CCNC(=O)C(=O)NCC(c1ccco1)S(=O)(=O)c1ccc(F)cc1 (stereo not drawn),nt,nt,nt,nt,-4%,nt
NC(=O)c1ccc(N2CCN(c3ccccc3F)CC2)c([N+](=O)[O-])c1,0%,4%,-1%,-11,-1%,-1%
CCCc1ccc(-c2cc(C(=O)NN3CCOCC3)c3ccccc3n2)cc1,-6%,2%,6%,-3,28%,14µM*
COc1ccc(Nc2nc(N)c3cc(OC)c(OC)cc3n2)cc1,nt,nt,nt,nt,7%,nt
O=c1c2ccccc2nnn1-c1ccc(Br)cc1,3%,-3%,10%,-10,-8%,4.5µM*
COc1cc(C2Nc3cccc4cccc(c34)N2)cc(OC)c1OC(C)=O,1%,3%,-16%,-7,2%,-35%
COc1ccccc1N1CCN(/N=C/C(Cl)=C/c2ccccc2)CC1,0%,2%,18%,-8,0%,4µM*
Cc1c(C(=O)Nc2ccc(Oc3ccccc3)cc2)sc2nc3n(c(=O)c12)CCC3,2%,21%,?,-17,4%,-72%
CCOC(=O)N/N=C/c1ccccc1F,-2%,9%,?,13,7%,10µM*
O=C(Cc1ccccc1)Nc1nc2ccccc2s1,-3%[46.1 µM],5%,24%,-1,0%,10µM*
